# Shown are actives, neighbours in structure and some others; about 0.56% of the full set was active somewhere.
# GALK inh: blocks human galactokinase activity; P51570; Purified GALK, Kinase-Glo residual ATP luminescence; Potency, µM (titrated, usually from 57.5 µM), for the others: at the top dose activity change, negative = inhibition, actives largely listed as inhibitors; 270,000 compounds, 0.007% hits; AID 1868; note: potency is the fitted concentration of half-maximal effect; % is set by controls: 0 for no effect and ±100 for the full control effect
#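 GALK at 5 nM final was combined with compound, 35 uM ATP and 100 uM galactose in HEPES pH8.0 with MgCl2 and DTT. The reaction ran one hour at room temperature before luminescent ATP detection.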
# KinaseGlo FLuc: Kinase-Glo luciferase inhibition (counter-screen); Kinase-Glo luciferase, ATP luminescence, 8 min; Potency, µM (doses to about 38.3 µM), inactives show at the top dose activity change, negative = inhibition, usual class: inhibitors; 200,000 compounds, 0.28% hits; AID 1379; note: potency is the fitted concentration of half-maximal effect; % is set by controls: 0 for no effect and ±100 for the full control effect; nearly all actives have a fitted effect of over 60% in size
#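 Recombinant Kinase-Glo luciferase, 10 uM ATP (linear range), luciferin; imidazole pH 7.2 / KCl / MgCl2 / Tween / BSA buffer; 8 min RT; luminescence.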
# PKM2 act: activators of human pyruvate kinase M2 | P14618 | purified PKM2, Kinase-Glo ATP luminescence, activation; response scale: 0% is enzyme alone, no compound | Potency, µM (top dose mostly 57.5 µM), for inactives: at the top dose activation, usual class: activators | 260,000 compounds, 0.34% hits | AID 1631; note: potency is the fitted concentration of half-maximal effect; % is set by controls: 0 for no effect and ±100 for the full control effect; nearly all actives have a fitted effect of over 55% in size
#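 Purified hPK-M2 (>95%) run at intermediate activity with 0.1 mM ADP and 0.5 mM PEP in 50 mM imidazole pH 7.2, KCl, MgCl2; 1 h room temperature. ATP formed read by Kinase-Glo luminescence; normalized to uninhibited and no-enzyme controls.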
# Tb PFK inh-1: T. brucei PFK enzyme inhibition | O15648 | T. brucei PFK, ADP-Glo luminescence | Potency, µM (series often up to 57.5 µM), for inactives: at the top dose activity, negative = inhibition, hits mostly inhibitors | 330,000 compounds, 0.17% hits | AID 485367;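 note: potency is the fitted concentration of half-maximal effect; 0% = uninhibited 1x PFK enzyme wells and -100% = no-enzyme wells; nearly all actives have a fitted effect of over 60% in size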
#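 1.25 nM PFK with 0.5 mM F6P and 0.1 mM ATP in 0.1 M TEA pH 8.0, 5 mM MgCl2, incubated 45 min at room temperature; ADP measured by ADP-Glo luminescence; compounds titrated up to 57 uM.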
# CBFb-RUNX1 inh: CBF-beta/RUNX1 interaction disruption. Q01196+Q13951. AlphaScreen CBFb-His/RUNX1-biotin binding, biochemical. Potency, µM (highest dose often 59.8 µM), inactives show top-dose activity, negative = inhibition, actives largely listed as inhibitors. 230,000 tested, under 10 active. AID 1477; note: % of control where 0% means no effect
# Target sequence (Q01196 whole entry, looked up): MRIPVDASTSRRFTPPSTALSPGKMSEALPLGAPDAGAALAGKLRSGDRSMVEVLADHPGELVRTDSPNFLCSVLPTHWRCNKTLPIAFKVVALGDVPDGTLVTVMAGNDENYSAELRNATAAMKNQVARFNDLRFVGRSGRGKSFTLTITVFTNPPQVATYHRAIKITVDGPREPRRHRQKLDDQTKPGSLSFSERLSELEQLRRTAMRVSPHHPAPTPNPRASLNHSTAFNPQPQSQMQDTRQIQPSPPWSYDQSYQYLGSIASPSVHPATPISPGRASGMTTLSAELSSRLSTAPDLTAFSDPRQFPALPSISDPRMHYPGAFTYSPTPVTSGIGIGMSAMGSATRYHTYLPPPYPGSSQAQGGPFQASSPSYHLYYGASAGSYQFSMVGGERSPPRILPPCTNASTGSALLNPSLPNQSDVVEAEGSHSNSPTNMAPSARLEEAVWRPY
# Target sequence (Q13951 whole entry, looked up): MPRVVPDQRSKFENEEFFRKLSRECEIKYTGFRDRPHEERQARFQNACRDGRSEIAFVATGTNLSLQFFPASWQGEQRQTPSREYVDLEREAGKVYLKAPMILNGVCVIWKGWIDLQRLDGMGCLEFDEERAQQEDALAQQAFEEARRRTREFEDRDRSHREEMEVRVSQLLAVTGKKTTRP
#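 His-tagged CBF-beta and biotinylated RUNX1 (30 nM each) were premixed 20 min at room temperature, exposed to compound for 15 min, then given nickel-chelate and streptavidin AlphaScreen beads (50 ng each). After 90 min, AlphaScreen signal was read.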
# Tb PFK KinaseGlo: orthogonal confirmation of T. brucei phosphofructokinase inhibitors; Potency, µM (series often up to 57.5 µM), without a hit: at the highest dose inhibition; 1,100 compounds, 47% hits; shares compounds with Tb PFK inh-1; Tb PFK enzyme, ATP depletion, Kinase-Glo Plus luminescence; calls by dose curve; note: potency is the fitted concentration of half-maximal effect; nearly all actives have a fitted effect of over 60% in size
# Tb PFK inh-2: T. brucei PFK enzyme inhibition, hit validation. Potency, µM (top dose mostly 57.5 µM), for inactives: top-dose activity change, negative = inhibition, usual class: inhibitors. 1,100 compounds, 41% hits. purified T. brucei PFK, ADP-Glo luminescence, 45 min. shares compounds with Tb PFK inh-1. AID 504637;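 note: potency is the fitted concentration of half-maximal effect; plate controls were full PFK enzyme control for no effect and no enzyme control for full effect; nearly all actives have a fitted effect of over 60% in size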
# * hit, by the source's call; ? = inconclusive; nt = no result given; [ ] = another dose, or the depositor's remark. Unless noted, calls come from the whole dose curve; as a rule, active = well fitted curve in the direction sought with a large enough effect; inconclusive = small, poorly fitted or top-dose-only effect, or another doubt; inactive = no such curve, though single readings can be large; an effect the other way counts as inactive or inconclusive.
SMILES,GALK inh,KinaseGlo FLuc,PKM2 act,Tb PFK inh-1,CBFb-RUNX1 inh,Tb PFK KinaseGlo,Tb PFK inh-2
Cc1cc(C)n2c(=S)[nH]nc2n1,1.6%,-9.0%,-61.7%,?,17.1%,26.9µM*,?
O=C(OCc1cccc(C(F)(F)F)c1)c1ccc[nH]c1=O,-1.8%,nt,-3.1%,6.01µM*,nt,3.01µM*,5.36µM*
CCn1c(O)c(C=NCc2cccs2)c(=O)[nH]c1=O,-0.6%,5.1%,9.0%,-2.0%,13.3%,nt,nt
O=c1c(O)cccc2cc(O)c(O)c(O)c12,nt,-3.6%,?,6.75µM*,nt,0.426µM*,0.477µM*
CN1C(=O)/C(=C/C=C/c2ccco2)C(=O)NC1=S,-1.7%,nt,4.4%,?,?,nt,nt
O=C(O)C(Cc1ccccc1)N1C(=O)/C(=C/C=C/c2ccco2)SC1=S (stereo unspecified),1.0%,nt,-0.5%,?,nt,21.3µM*,?
COc1cc2cc3c(N)c(C(=O)Nc4sc(C)c(C)c4C#N)sc3nc2cc1OC,-0.2%,-3.3%,29.5%,?,nt,-0.1%,15.7%
COc1ccc(OC)c(CN2CCC(CNC(=O)Nc3cccc(Cl)c3)CC2)c1,1.4%,2.5%,14.5%,?,15.1%,?,?
CC(=O)N[C@@H]1c2c(ccc3ccccc23)OC[C@@H]1COC(C)=O,-1.1%,-2.1%,-7.7%,?,11.4%,-30.3%,?
Nc1nonc1C(=O)N/N=C/c1ccc(-c2ccc(Cl)c(C(=O)O)c2)o1,2.9%,1.1%,-1.8%,?,-23.4%,-19.2%,?
CN(C)c1nc(OCCNC(=O)COc2ccc(Cl)cc2Cl)nc(N2CCCCC2)n1,-3.7%,5.5%,1.1%,2.9%,3.9%,nt,nt
CCOC(=O)c1c(/N=C/c2c(O)n(-c3ccc(F)cc3)c(=S)[nH]c2=O)sc2c1CCCC2,-1.2%,-4.0%,1.0%,-2.0%,1.1%,nt,nt
COc1ccc(OC)c(NC(=O)c2cc(-c3cc(C)ccc3O)n[nH]2)c1,-0.6%,nt,nt,?,nt,-19.3%,?
CC(=O)N1CCN(c2ccc(OC[C@@H]3CO[C@@](Cn4ccnc4)(c4ccc(Cl)cc4Cl)O3)cc2)CC1,nt,1.6%[17.1 µM],nt,nt,-15.9%[21.7 µM],nt,nt
O=C1CC2OCC=C3CN4CCC56c7ccccc7N1C5C2C3CC46 (stereo unspecified),nt,nt,nt,nt,14.0%,nt,nt
CCN1CCN(C(=S)c2ccc(Cl)cc2)CC1,-3.0%,-0.6%,-9.6%,10.7µM*,-0.2%,7.57µM*,23.9µM*
O=C1C=C(NCc2ccc(Cl)c(Cl)c2)C2(CCCCC2)O1,-1.2%,-3.8%,1.2%,16.9µM*,9.0%,6.01µM*,23.9µM*
CC[n+]1c(C)sc2cc(C)ccc21,-4.1%,-6.2%,5.7%,?,-5.3%,-5.8%,-0.9%
O=c1[nH]c(=S)n(Cc2ccco2)c(O)c1C=NCc1cccs1,3.1%,13.2%,-1.4%,?,-26.6%,?,-13.4%
Cc1noc(NS(=O)(=O)c2ccc(NC(=O)COc3ccc(Cl)cc3Cl)cc2)c1C,-2.8%,3.9%,-15.2%,12µM*,-13.4%,5.36µM*,12µM*
CN(c1ccccc1)c1ccc(/C=C/[N+](=O)[O-])cc1,nt,-4.3%,8.3%,?,1.8%,16.9µM*,23.9µM*
O=C(O)CC(C(=O)O)N1C(=O)/C(=C/C=C/c2ccco2)SC1=S (stereo unspecified),2.8%,nt,7.4%,8.49µM*,nt,2.13µM*,6.01µM*
O=C(c1cc(C(=O)NCc2ccc(Cl)cc2)c(=O)n(Cc2ccc(Cl)cc2)c1)c1cc(F)ccc1O,3.0%,-3.3%,0.6%,-0.9%,1.7%,nt,nt
Cc1c([C@@H](C)C2NC[C@H](C)C[C@@H]2O)ccc2c1C[C@@H]1[C@H]2CC=C2C[C@@H](O)CC[C@@]21C (stereo partly specified),nt,-3.5%[7.66 µM],nt,nt,nt,nt,nt
Cc1cc(C)cc(NC(=S)Nc2ccc(Cl)c(Cl)c2)c1,-5.0%,1.3%,3.7%,9.53µM*,-1.5%,23.9µM*,?
CCCSC(=O)Cl,nt,nt,nt,nt,28.8%[21.7 µM],nt,nt
O=C(NCCCN1CCOCC1)c1sc2cc([N+](=O)[O-])ccc2c1Cl,0.0%,4.4%,-14.2%,10.7µM*,-5.0%,3.38µM*,4.26µM*
Cc1nnc(Sc2cc(NCCCO)c([N+](=O)[O-])c3nonc23)s1,1.8%,2.3%,27.1%,6.01µM*,-1.1%,1.9µM*,3.38µM*
Cc1nn(Cc2ccccc2)c(C)c1C(=O)OCC(=O)NCc1ccco1,2.0%,-8.8%,3.4%,2.2%,-3.2%,nt,nt
Oc1ccc(O)c(Cc2nc3ccccc3s2)c1,11.4%,-4.2%,-2.7%,30.1µM*,?,23.9µM*,?
